For 56 compounds, INHIBITION results are on record in ChEMBL document CHEMBL4513216, “Probing the Open Global Health Chemical Diversity Library for Multistage-Active Starting Points for Next-Generation Antimalarials” (ACS Infect Dis, 2020).

The whole screen tested about 68,000 compounds, of which about 2,700 (4%) showed an effect of 50% or more. This excerpt belongs to a sample that is enriched for strong results.

The experiment relates to Plasmodium berghei. The experiment can be described thus: Screen against P. berghei liver stage (PbLuc), transformed with Luciferase, at 2uM. In kind it is functional, HepG2. The settings on record: tested at 2 uM.
Turning to `CN1C[C@@H](NC(=O)C(C)(C)C)C[C@H]1C(=O)NCc1ncc[nH]1`, the INHIBITION is 67.85%. The result for `CN(CC(=O)N1CCOCC(CO)C1)Cc1ccccn1` (stereo unspecified) reads 14.96%. The result for `Brc1ccc(NCCCOC2CCOCC2)nc1` reads -11.28%; that for `CCOc1ncnc2c1CCN(c1cc(C(F)(F)F)ncn1)CC2`, -17.38%.

As to `Cc1cc(C)cc(N(C)S(=O)(=O)c2cc(C(=O)O)cs2)c1`, the INHIBITION came to -8.84%. As for `Cc1ccc(NC(=O)C2=CN=S=N2)cc1`, the INHIBITION was determined as 25.51%. The result for `CC(C)(C)c1ncc(CNCC2CCCn3ccnc32)s1` (stereo unspecified) reads 52.98%.

`Cc1cccc(CN2C[C@@H]3COC[C@]3(COCC(=O)N(C)C)C2)n1`: the INHIBITION is given as 27.52%. The result for `CN1Cc2nc[nH]c2C[C@H]1C(=O)NC1CCCCC1` reads 60.6%; that for `COc1ccccc1C1(CNC(=O)NCc2noc(C)n2)CC1`, 15.28%; that for `O=c1[nH]c2nc(NCC3CCCO3)ncc2c(=O)n1-c1ccc(F)cc1` (stereo unspecified), 24.34%. As for `Cn1c(C(F)(F)F)nn(CCNC(=O)Nc2ccccc2Cl)c1=O`, the figure is 64.74%; as for `CN(C)CCCNCCC(Cc1ccccc1)C1CCOC(C)(C)C1` (stereo unspecified), -18.52%. The result for `Cc1c(-c2nc(-c3cccc(CN4CCOCC4)c3)no2)cnn1C` reads 35.56%. Take `Cn1cc(CN2CCC3(CC2)CN(C(=O)c2cnccn2)CCO3)cn1`: the INHIBITION is on record as 2.22%. In the case of `COc1ccc(-c2nnc(SC(C)C(=O)NCC(C)C)[nH]2)c(OC)c1` (stereo unspecified), the INHIBITION is listed as 59.18%. The result for `CS(=O)(=O)c1cccc(C(N)c2ccccc2)c1` (stereo unspecified) reads 35.65%; that for `CCC(C)C(=O)NCc1cccc(OCCN(C)C2CCOCC2)c1` (stereo unspecified), -13.37%; that for `Cc1ccccc1-c1noc(C2CC(C(C)C)=NO2)n1` (stereo unspecified), -10.37%. As for `CN(C)C(C(=O)N1CCN(CCn2cccc2)CC1)c1cccc(F)c1` (stereo unspecified), the figure is 69.67%; as for `Cc1ccc(S(=O)(=O)NC(=O)C2(c3ccc(F)cc3)CCC2)c(C)c1`, -2.2%. As for `O=C(Cn1cc(-n2cccc2)cn1)NCC1CCC1`, the figure is -28.99%; as for `Cc1ccccc1-n1cnc(Cl)c1CO`, -40.04%; as for `Cc1cc(C2CCCN(S(=O)(=O)N(C)C)C2)ccn1` (stereo unspecified), -5.34%.

Turning to `COc1ccc(C(=O)N2CCCC(n3nc(C)nc3C)C2)c(OC)c1` (stereo unspecified), the INHIBITION came to -42.39%. As for `CC(C)n1cc(C(=O)N2CCC(n3cc(C(C)(C)C)nn3)CC2)cn1`, the INHIBITION is recorded as 22.39%. As for `CN1CCN(C(=O)C2(NC(N)=O)CCCCC2)Cc2ccccc21`, the figure is 50.61%. The result for `CN1C(=O)CCC12CCN(S(=O)(=O)c1ccccc1)CC2` reads 46.32%.

In the case of `N#Cc1ccccc1N1CCCN(C(=O)CCc2nccs2)CC1`, the INHIBITION amounted to 63.95%.

For `Cc1cc(C[S+]([O-])CC(=O)NCC(C)C)no1` (stereo unspecified), the INHIBITION is -10.66%. For `CCc1cc(NCC(O)CN2CCCCC2)n2ncnc2n1` (stereo unspecified), the INHIBITION was 16.01%. As for `COCCc1noc(CNC(=O)C2CC(=O)N(C(C)(C)C)C2)n1` (stereo unspecified), the figure is -28.97%. On to `CCN1CCCC(NC(=O)c2ccc(C)[nH]c2=O)C1` (stereo unspecified), for which the INHIBITION is -53.67%. On to `CCC(NC(=O)c1cccc(N2CCCC2=O)c1)c1ccc(OC)cc1` (stereo unspecified), for which the INHIBITION is recorded as 30.34%. `CC(C)NC(=O)CCCn1cnc2ccccc2c1=O`: the INHIBITION was 35.43%. For the compound `CC(NC(=O)Cn1ccc(=O)n(C)c1=O)c1cc(F)ccc1F` (stereo unspecified), the INHIBITION is reported as 16.25%. As for `CN(C)CCN1CCN(Cc2cccs2)Cc2cccnc21`, the figure is 31.96%; as for `CC(O)CNC(=O)c1nc(Cc2c(Cl)cccc2Cl)no1` (stereo unspecified), 20.71%; as for `CC(C)c1nc(C2CCCN(C(=O)c3cccc4c3OCO4)C2)no1` (stereo unspecified), 17.59%. As for `COc1cccc(C2CC(=O)Nc3c2c(=O)n(C)c2ncnn32)c1` (stereo unspecified), the figure is 15.49%; as for `Cn1cccc1C(=O)NC[C@H]1C[C@@H]2CN(C(=O)c3ccco3)C[C@@H]2O1`, 6.8%. With `CCOC(=O)CN(C)C1CCc2ccccc21` (stereo unspecified), the INHIBITION is given as 44.71%. As for `O=C(NCc1cccnc1N1CCCCC1)c1ccc2[nH]nnc2c1`, the figure is 54.47%; as for `COc1ccc2c(c1)C1(CCN(Cc3ccncc3)CC1)N(C)CC2`, 32.14%. As for `CCS(=O)(=O)N1CCC(Nc2c(F)cc(C#N)cc2F)CC1`, the figure is 55.17%; as for `Cc1cc(C)c2ncn(CCOCCO)c(=O)c2c1`, 24.55%; as for `CN1CCC(N(CCc2ccccc2)C(=O)c2ccc(C#N)nc2)CC1`, 31.12%. On to `NC(=O)c1cc2c(nc1CC1CCCCO1)CCC2` (stereo unspecified), for which the INHIBITION is listed as 38.83%. For `O=C(c1cccs1)N1CC[C@H]2C[C@@H](c3nnc(C4CC4)o3)O[C@@H]2C1`, the INHIBITION is recorded as 31.41%. For `CC(C)c1csc(C2CCCN(C(=O)Cn3ccccc3=O)C2)n1` (stereo unspecified), the INHIBITION worked out at 54.92%. As to `CC(C)(C)C(=O)NS(=O)(=O)c1ccc(C#N)c(C(F)(F)F)c1`, the INHIBITION is given as 1.52%. With `O=C(CN1CCCC(c2ncc[nH]2)C1)NCC(F)(F)F` (stereo unspecified), the INHIBITION turned out to be 51.23%. The result for `Cc1c(C(=O)NCCC(=O)N2CCOCC2)sc2ccc(F)cc12` reads -6.64%; that for `CN(Cc1cncnc1)[C@@H]1CN(C(=O)c2ccco2)[C@@H]2CCCO[C@H]12`, 8.17%. The result for `CC(C)NC1CCc2c(ccc(=O)n2CCN2CCOCC2)C1` (stereo unspecified) reads -21.78%.

As for `Cc1ccc(CN2Cc3c(C(=O)N4CCCC4)nn(C)c3C2)s1`, the INHIBITION is listed as -64.97%.
